Test results reported in PubChem BioAssay.
The source made the active and inactive calls. Unless noted, how the calls were made is not given here.

What was measured:
[1] = anti-His antibody binders, primary screen, artefact control for SMM control protein annotation, biochemical, small-molecule microarray, 635 nm fluorescence (AID 1128); details: anti-His Alexa647 antibody binding, higher = more signal;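 further: score merges feature fluorescence with signal-to-noise for each printed compound spot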
[2] = test system: Human papillomavirus type 1a E7 protein (residues 1-88); assay: HPV1a E7 small-molecule binders, primary screen, biochemical, small-molecule microarray, residues 1-88, 635 nm (AID 1129); details: small-molecule microarray binding, fluorescence 635 nm; higher = more signal
[3] = biological target: Focal adhesion kinase 1 (Homo sapiens) (UniProt Q05397); assay: small-molecule microarray binders of FAK, primary screen, biochemical, 635/667 nm fluorescence, BSA, DTT (AID 1130); details: PTK2 binding, 635 nm fluorescence, higher = more signal;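 further: composite of spot emission at 667 nm and signal to noise over triplicate slides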
[4] = test system: Fibrinogen (Alexa647-labelled); assay: fibrinogen binders on compound microarrays, profiling panel, artefact control for SMM control-protein annotation, biochemical, small-molecule microarray, 635/667 nm fluorescence (AID 1131); details: fibrinogen-A647 binding fluorescence, higher = more signal;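 further: z-score merges 667 nm fluorescence with per-spot signal-to-noise over triplicate slides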
[5] = biological target: Follistatin (Homo sapiens) (UniProt P19883); assay: follistatin binders on small-molecule microarrays, primary screen, biochemical, small-molecule microarray, 635/667 nm fluorescence (AID 1132); details: FST binding, 635 nm fluorescence, higher = more signal
[6] = biological target: Fibroblast growth factor 2 (Homo sapiens) (UniProt P09038); assay: FGF2 binders on small-molecule microarrays, primary screen, biochemical, small-molecule microarray, 635/667 nm fluorescence (AID 1133); details: small-molecule microarray binding, FGF2, fluorescence 635/667; higher = more signal
[7] = mitochondrial membrane potential change in A549 cells, profiling panel, cell-based, JC-1 fluorescence, basal, 24 h, 100 nL (AID 1138); details: higher = more signal;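 further: A549 lung adenocarcinoma cells under basal conditions with no added stimulus; test concentration not given here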
Lefty1 = Lefty1 binders on small-molecule microarrays, primary screen, biochemical, small-molecule microarray, 635/667 nm fluorescence (AID 1139); details: small-molecule microarray binding, fluorescence 635/667; higher = more signal
[8] = test system: wheat germ agglutinin (Triticum aestivum), Alexa647-labelled; assay: wheat germ agglutinin binders on compound microarrays, profiling panel, artefact control for SMM control-protein annotation, biochemical, small-molecule microarray, 635/667 nm fluorescence (AID 1140); details: WGA-A647 binding, 635 nm fluorescence, higher = more signal;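 further: score merges 667 nm feature emission with signal to noise over triplicate slides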
[9] = biological target: Luciferin 4-monooxygenase (Photinus pyralis) (UniProt P08659); assay: firefly luciferase enzyme inhibitors, primary screen, biochemical, luminescence, purified enzyme, 2006 set (AID 1141); details: SteadyGlo luminescence, 30 min, higher = more signal, called active from +8 up or from −8 down;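 further: cell-free assay with purified firefly luciferase at 100 ng per well in PBS; test concentration not given here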
[10] = test system: Wnt5a (protein binding on small-molecule microarray); assay: Wnt5a binders on small-molecule microarray, primary screen, biophysical, 635/667 nm fluorescence (AID 1142); details: 635 nm fluorescence, higher = more signal;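 further: fluorescence read at 667 nm with signal to noise per printed feature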
[11] = cell viability in Huh7 cells, primary screen, cytotoxicity control for HCV replication inhibitor project, CellTiter-Glo luminescence, basal, 48 h (AID 1143); details: Huh7 HCV replicon, higher = more signal, called active from +8 up or from −8 down;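 further: Huh7 hepatoma cells carrying a hepatitis C replication reporter with no stimulus; test concentration not given here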
[12] = P. aeruginosa biofilm formation inhibitors, primary screen, PAO1 strain, BacTiter-Glo luminescence, LB-PBS (AID 1144); details: 12 h, higher = more signal
[13] = CREB reporter modulators without forskolin, primary screen, cell-based, PC12, CRE-LacZ reporter, unstimulated (AID 1145); details: no forskolin, luminescence, 4.5 h, higher = more signal, called active from +8 up or from −8 down
[14] = CREB reporter modulators under forskolin, primary screen, cell-based, PC12, CRE-LacZ reporter, forskolin-stimulated (AID 1146); details: luminescence, 4.5 h, higher = more signal, called active from +8 up or from −8 down;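 further: PC12 cells with 6xCRE LacZ reporter stimulated by forskolin 10 µM; beta-galactosidase reporter signal reflecting CREB driven transcription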
[15] = biological target: Streptavidin (Streptomyces avidinii) (UniProt P22629); assay: streptavidin binders on small-molecule microarray, primary screen, artefact control for SMM compound annotation, biophysical, 635/667 nm fluorescence (AID 1147); details: streptavidin binding, higher = more signal;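 further: signal reflects streptavidin binding to arrayed compounds as a control protein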
[16] = small-molecule binders of probe aInhba, primary screen, biochemical, small-molecule microarray, 635/667 nm fluorescence (AID 1148); details: higher = more signal;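 further: score merges 667nm spot fluorescence with signal-to-noise for antibody binding to printed compounds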
Torsin-1A (Homo sapiens) [17] = biological target: Torsin-1A (Homo sapiens) (UniProt O14656); assay: torsin A binders from cell lysate, primary screen, small-molecule microarray, wild-type, 635/667 nm (AID 1149); details: COS7 hTOR1A-WT lysate, 635 nm fluorescence, higher = more signal
Torsin-1A (Homo sapiens) [18] = biological target: Torsin-1A (Homo sapiens) (UniProt O14656); assay: small-molecule binders of mutant TOR1A in lysate, primary screen, cell lysate, small-molecule microarray, COS7 lysate, 635/667 nm fluorescence (AID 1150); details: COS7 hTOR1A mutant lysate, 635 nm fluorescence, higher = more signal;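 further: score pools 667 nm emission and signal to noise measuring lysate protein binding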
[19] = test system: Sonic hedgehog protein (Shh); assay: small-molecule binders of Shh protein, primary screen, biochemical, small-molecule microarray, 635/667 nm fluorescence (AID 1151); details: small-molecule microarray binding, 635 nm fluorescence; higher = more signal;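 further: Shh protein binding to compounds spotted on small-molecule microarray slides; score combines spot fluorescence intensity with signal-to-noise across triplicate slides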

Chain of Torsin-1A (Homo sapiens) (O14656 whole entry, looked up): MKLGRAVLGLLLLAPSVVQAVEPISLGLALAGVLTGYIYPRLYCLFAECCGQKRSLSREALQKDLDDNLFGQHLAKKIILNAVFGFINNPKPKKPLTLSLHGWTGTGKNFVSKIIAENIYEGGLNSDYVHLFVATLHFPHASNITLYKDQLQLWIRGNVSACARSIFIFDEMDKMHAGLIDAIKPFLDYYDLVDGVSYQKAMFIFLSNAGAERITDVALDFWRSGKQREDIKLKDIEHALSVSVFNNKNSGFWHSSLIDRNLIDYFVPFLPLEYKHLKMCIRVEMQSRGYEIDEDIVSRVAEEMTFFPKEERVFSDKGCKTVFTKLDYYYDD
Chain of Streptavidin (Streptomyces avidinii) (P22629 whole entry, looked up): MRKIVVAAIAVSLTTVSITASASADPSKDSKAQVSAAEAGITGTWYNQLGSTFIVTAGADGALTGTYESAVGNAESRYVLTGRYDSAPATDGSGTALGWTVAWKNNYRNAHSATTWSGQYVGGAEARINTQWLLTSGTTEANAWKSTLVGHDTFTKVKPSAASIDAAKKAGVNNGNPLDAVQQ
Chain of Fibroblast growth factor 2 (Homo sapiens) (P09038 whole entry, looked up): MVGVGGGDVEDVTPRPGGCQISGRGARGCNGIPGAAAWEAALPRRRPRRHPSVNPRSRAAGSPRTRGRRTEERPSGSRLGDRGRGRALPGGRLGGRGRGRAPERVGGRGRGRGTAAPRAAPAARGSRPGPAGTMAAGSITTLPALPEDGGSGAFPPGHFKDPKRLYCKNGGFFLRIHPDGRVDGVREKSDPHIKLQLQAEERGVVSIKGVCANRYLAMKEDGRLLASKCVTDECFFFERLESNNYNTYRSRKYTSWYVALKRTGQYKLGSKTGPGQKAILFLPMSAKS
Chain of Luciferin 4-monooxygenase (Photinus pyralis) (P08659 whole entry, looked up): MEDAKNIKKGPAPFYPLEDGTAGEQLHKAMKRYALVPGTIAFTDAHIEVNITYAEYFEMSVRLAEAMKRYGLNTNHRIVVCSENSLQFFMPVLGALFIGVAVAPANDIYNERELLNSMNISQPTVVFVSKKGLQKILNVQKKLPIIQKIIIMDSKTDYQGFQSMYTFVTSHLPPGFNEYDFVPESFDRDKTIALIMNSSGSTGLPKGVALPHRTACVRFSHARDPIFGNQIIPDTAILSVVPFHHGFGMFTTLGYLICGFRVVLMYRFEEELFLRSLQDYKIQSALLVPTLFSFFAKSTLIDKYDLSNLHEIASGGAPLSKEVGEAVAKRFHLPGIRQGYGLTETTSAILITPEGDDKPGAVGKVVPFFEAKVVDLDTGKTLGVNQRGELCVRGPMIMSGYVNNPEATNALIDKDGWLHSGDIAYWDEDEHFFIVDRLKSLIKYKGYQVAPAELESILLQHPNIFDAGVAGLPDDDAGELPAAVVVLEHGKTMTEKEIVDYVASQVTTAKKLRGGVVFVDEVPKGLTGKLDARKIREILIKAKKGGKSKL
Chain of Focal adhesion kinase 1 (Homo sapiens) (Q05397 whole entry, looked up): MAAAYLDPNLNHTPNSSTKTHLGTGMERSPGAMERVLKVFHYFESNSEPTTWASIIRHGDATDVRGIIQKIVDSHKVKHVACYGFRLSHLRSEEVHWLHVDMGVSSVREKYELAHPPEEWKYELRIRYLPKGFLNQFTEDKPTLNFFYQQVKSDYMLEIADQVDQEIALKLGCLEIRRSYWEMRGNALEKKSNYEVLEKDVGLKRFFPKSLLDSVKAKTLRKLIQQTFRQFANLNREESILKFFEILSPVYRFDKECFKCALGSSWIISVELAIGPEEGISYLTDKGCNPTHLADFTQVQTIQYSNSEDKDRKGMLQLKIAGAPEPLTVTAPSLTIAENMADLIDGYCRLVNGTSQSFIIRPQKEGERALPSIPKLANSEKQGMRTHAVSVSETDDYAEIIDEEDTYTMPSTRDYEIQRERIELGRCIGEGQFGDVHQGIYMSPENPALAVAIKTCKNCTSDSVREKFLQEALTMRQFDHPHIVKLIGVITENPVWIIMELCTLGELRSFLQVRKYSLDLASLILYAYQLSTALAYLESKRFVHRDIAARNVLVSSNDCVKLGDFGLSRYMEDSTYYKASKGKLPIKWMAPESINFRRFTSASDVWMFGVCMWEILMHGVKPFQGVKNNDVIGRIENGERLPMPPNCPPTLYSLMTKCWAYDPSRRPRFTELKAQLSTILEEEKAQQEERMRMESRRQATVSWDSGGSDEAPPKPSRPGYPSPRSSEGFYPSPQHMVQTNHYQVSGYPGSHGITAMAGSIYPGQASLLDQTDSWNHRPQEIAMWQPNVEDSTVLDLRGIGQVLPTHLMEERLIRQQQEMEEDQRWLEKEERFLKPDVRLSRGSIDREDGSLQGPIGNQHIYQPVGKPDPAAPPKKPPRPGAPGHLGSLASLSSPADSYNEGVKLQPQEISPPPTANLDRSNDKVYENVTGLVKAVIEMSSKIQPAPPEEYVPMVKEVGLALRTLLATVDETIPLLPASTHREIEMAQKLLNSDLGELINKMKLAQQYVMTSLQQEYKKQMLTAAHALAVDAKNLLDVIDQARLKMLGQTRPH
Chain of Follistatin (Homo sapiens) (P19883 whole entry, looked up): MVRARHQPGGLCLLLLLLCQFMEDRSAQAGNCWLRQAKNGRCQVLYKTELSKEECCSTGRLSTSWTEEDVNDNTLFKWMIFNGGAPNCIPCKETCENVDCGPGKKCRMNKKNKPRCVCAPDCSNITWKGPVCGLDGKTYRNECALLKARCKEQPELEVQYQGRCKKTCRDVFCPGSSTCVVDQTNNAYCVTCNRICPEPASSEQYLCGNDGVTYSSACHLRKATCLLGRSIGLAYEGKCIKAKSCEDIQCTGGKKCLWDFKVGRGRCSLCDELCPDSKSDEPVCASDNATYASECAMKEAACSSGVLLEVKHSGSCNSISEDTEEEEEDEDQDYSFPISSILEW

| Structure (SMILES) | composite z-score [1] | composite z-score [2] | composite z-score [3] | composite z-score [4] | composite z-score [5] | composite z-score [6] | z-score [7] | composite z-score (Lefty1) | composite z-score [8] | z-score [9] | composite z-score [10] | z-score [11] | z-score [12] | z-score [13] | z-score [14] | composite z-score [15] | composite z-score [16] | composite z-score (Torsin-1A (Homo sapiens) [17]) | composite z-score (Torsin-1A (Homo sapiens) [18]) | composite z-score [19] |
| --- | --- | --- | --- | --- | --- | --- | --- | --- | --- | --- | --- | --- | --- | --- | --- | --- | --- | --- | --- | --- |
| COCCOC(=O)N1C(=O)[C@@]2(c3cc(C#CCNC(N)=O)ccc31)[C@H](C(=O)NC[C@H](O)c1ccccc1)[C@H]1C(=O)O[C@H](c3ccccc3)[C@H](c3ccccc3)N1[C@@H]2c1ccc(OCCO)cc1 | 0.991 | 1.16 | 0.707 | 0.884 | 1.18 | 0.581 | -0.71 | 0.753 | 0.851 | -0.496 (inactive) | 0.0906 | -0.8 (inactive) | -0.297 (inactive) | -0.606 (inactive) | -0.965 (inactive) | 0.516 | -0.192 | 0.131 | 0.219 | 0.783 |
| CN1C(=O)C2C(C1=O)C1C=C(c3ccc(CO)cc3)C2C(c2cccs2)N1C (stereo not given) | 0.495 | 0.157 | 0.0955 | 0.783 | -0.0613 | -0.25 | -0.0324 | -0.295 | 0.742 | -0.836 (inactive) | -0.192 | -1.04 (inactive) | 2.04 (inactive) | 1.98 (inactive) | -0.999 (inactive) | 1.56 | -0.0523 | 0.233 | 0.221 | 0.237 |
| O=C(NCC(F)(F)F)[C@@H]1c2ccccc2C(=O)N(CC23CC4CC(CC(C4)C2)C3)[C@H]1c1ccc(CO)cc1 | 1.08 | 0.722 | 1.46 | 0.378 | 1.16 | 1.15 | 0.588 | 0.827 | 0.393 | 0.972 (inactive) | 0.41 | -3.88 (inactive) | -2.52 (inactive) | -0.412 (inactive) | -1.46 (inactive) | -0.169 | 0.038 | 0.11 | 0.438 | 1.62 |
| CCOC(=O)C1=C(C(=O)OCC)N(S(=O)(=O)CC[Si](C)(C)C)[C@H](c2ccccc2)CC1 | 0.171 | 1.17 | -0.069 | 0.837 | 0.761 | -0.0502 | 2.54 | 0.566 | 1.1 | 1.01 (inactive) | 0.263 | -4.45 (inactive) | 0.338 (inactive) | 0.229 (inactive) | 0.207 (inactive) | 0.955 | 0.131 | 0.454 | 0.476 | -0.424 |
| COCCCNC(=O)[C@@]1(Sc2ccc(C)cc2)CC(=O)N(C2CCCCC2)[C@@H]1c1ccc(CO)cc1I | 1.74 | 1.18 | 0.737 | 0.922 | 1.09 | 0.659 | 0.816 | 0.136 | 0.814 | 0.235 (inactive) | 0.0699 | -1.41 (inactive) | 0.134 (inactive) | -0.258 (inactive) | 1.17 (inactive) | 0.404 | 0.541 | 0.0619 | 0.401 | 0.993 |
| COCCOC(=O)N1C(=O)[C@@]2(c3cc(C#CC4(O)CCCCCC4)ccc31)[C@H](c1ccccc1OCCO)N1[C@H](c3ccccc3)[C@H](c3ccccc3)OC(=O)[C@H]1[C@@H]2C(=O)N1CCCCCCC1 | 0.663 | 1.23 | 0.504 | 0.733 | 1.45 | 1.09 | -0.768 | 1.37 | 1.29 | 0.144 (inactive) | 0.611 | -4.01 (inactive) | -0.977 (inactive) | -1.01 (inactive) | 0.881 (inactive) | 1.64 | 1.2 | 0.812 | 1.02 | 2.01 |
| C=CC[C@]1(C(=O)NCc2ccccc2)COC(c2ccc(OCCCO)cc2)=N1 | 0.16 | -0.0156 | -0.19 | 0.295 | -0.431 | -0.87 | 1.03 | -0.95 | 1.02 | -0.218 (inactive) | 0.602 | -3.63 (inactive) | 0.271 (inactive) | 1.38 (inactive) | -0.505 (inactive) | -0.479 | 0.0503 | 0.29 | 1.52 | -0.88 |
| CCCCC(=C=CC[C@@H](O)c1cccc(OCCO)c1)CCO | -0.378 | -0.437 | -0.0962 | 0.449 | 0.242 | 0.154 | 0.613 | 0.448 | 0.771 | -0.656 (inactive) | 0.0999 | -0.562 (inactive) | -0.564 (inactive) | 3.5 (inactive) | -0.468 (inactive) | 1.42 | -0.188 | -1.33 | -0.828 | 0.364 |
| CN1C(=O)[C@]2(CCS(=O)(=O)c3ccccc3)N=C(c3ccc(OCCCO)cc3)O[C@@H]2c2ccccc21 | 2.44 | 1.27 | 1.26 | 0.495 | 1.47 | 0.699 | 1.87 | 0.34 | 0.318 | -1.76 (inactive) | 0.088 | -3.67 (inactive) | 1.24 (inactive) | 1.34 (inactive) | -0.547 (inactive) | 0.294 | 0.174 | 0.0148 | 1.16 | 1.54 |
| COCCOC(=O)N1C(=O)[C@@]2(c3cc(C#CCCO)ccc31)[C@H](c1ccc(O)cc1)N1[C@H](c3ccccc3)[C@H](c3ccccc3)OC(=O)[C@H]1[C@@H]2C(=O)N1CCc2cc(OC)c(OC)cc2C1 | 0.432 | 1.25 | 0.514 | 0.81 | 1.36 | 1.59 | 0.257 | 1.36 | 1.03 | 0.298 (inactive) | 0.565 | 0.0501 (inactive) | -0.883 (inactive) | -0.0647 (inactive) | -1.05 (inactive) | 0.354 | 0.628 | 1.07 | 0.761 | 1.32 |
